# Reference: the supplement of paper PMC6089552
# Hit rate of the full screen: of about 3,200 compounds, about 300 (9.4%) showed activity. Shown is part of a subset that was picked to be rich in actives. A number with no mark means an inactive call.
# Tested on: A673/TR/shEF
# Assay: cell viability (LOESS-normalised, relative to median of negative controls) (log2 ratio); higher = more viable cells (less compound effect), active = hit call of the paper (over 3 MAD below the median)
# Conditions: treatment time: 72 h
# Summary of the method: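 A673/TR/shEF Ewing sarcoma cells were plated at 1,500 per well in 384-well plates and cultured with or without doxycycline, added 24 h before compounds, to induce EWS-FLI1 shRNA knockdown. Library compounds at two or more concentrations, alongside DMSO controls, were applied for three days. Cell viability was measured by CellTiter-Glo luminescence on an Envision reader. Readings were LOESS-corrected per plate, divided by the median of negative controls and log2-transformed, and hits were wells lying at least three median absolute deviations from the median of all screened wells.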
# [1] = 0.25 µM, library screen: screen2, EWS-FLI1 expression: high (no doxycycline)
# [2] = 0.25 µM, library screen: screen2, EWS-FLI1 expression: low (doxycycline-induced shRNA knockdown)
# [3] = 2.5 µM, library screen: screen2, EWS-FLI1 expression: high (no doxycycline)
# [4] = 2.5 µM, library screen: screen2, EWS-FLI1 expression: low (doxycycline-induced shRNA knockdown)
# [5] = 0.25 µM, library screen: screen1, EWS-FLI1 expression: high (no doxycycline)
# [6] = 0.25 µM, library screen: screen1, EWS-FLI1 expression: low (doxycycline-induced shRNA knockdown)
# [7] = 2.5 µM, library screen: screen1, EWS-FLI1 expression: high (no doxycycline)
# [8] = 2.5 µM, library screen: screen1, EWS-FLI1 expression: low (doxycycline-induced shRNA knockdown)
compound,measurement,setting,value
CC(=O)O[C@H]1C[C@@H]2CC[C@@H]3[C@H](CC[C@@]4(C)[C@H]3C[C@H]([N+]3(C)CCCCC3)[C@@H]4OC(C)=O)[C@@]2(C)C[C@@H]1[N+]1(C)CCCCC1,cell viability (log2),"0.103 µM, library screen: screen3, EWS-FLI1 expression: high (no doxycycline)",0.0285
same,cell viability (log2),"0.103 µM, library screen: screen3, EWS-FLI1 expression: low (doxycycline-induced shRNA knockdown)",0.0357
same,cell viability (log2),[1],0.133
same,cell viability (log2),[2],0.105
same,cell viability (log2),"0.308 µM, library screen: screen3, EWS-FLI1 expression: high (no doxycycline)",0.115
same,cell viability (log2),"0.308 µM, library screen: screen3, EWS-FLI1 expression: low (doxycycline-induced shRNA knockdown)",0.051
same,cell viability (log2),"0.926 µM, library screen: screen3, EWS-FLI1 expression: high (no doxycycline)",0.183
same,cell viability (log2),"0.926 µM, library screen: screen3, EWS-FLI1 expression: low (doxycycline-induced shRNA knockdown)",0.0779
same,cell viability (log2),[3],0.145
same,cell viability (log2),[4],0.0752
same,cell viability (log2),"2.8 µM, library screen: screen3, EWS-FLI1 expression: high (no doxycycline)",0.112
same,cell viability (log2),"2.8 µM, library screen: screen3, EWS-FLI1 expression: low (doxycycline-induced shRNA knockdown)",0.0286
same,cell viability (log2),"8.3 µM, library screen: screen3, EWS-FLI1 expression: high (no doxycycline)",0.106
same,cell viability (log2),"8.3 µM, library screen: screen3, EWS-FLI1 expression: low (doxycycline-induced shRNA knockdown)",0.0203
same,cell viability (log2),"25 µM, library screen: screen3, EWS-FLI1 expression: high (no doxycycline)",0.16
same,cell viability (log2),"25 µM, library screen: screen3, EWS-FLI1 expression: low (doxycycline-induced shRNA knockdown)",0.0865
NS(=O)(=O)c1ccc2c(c1)CNCC2,cell viability (log2),[1],0.162
same,cell viability (log2),[2],0.085
same,cell viability (log2),[3],0.143
same,cell viability (log2),[4],0.0805
CC[S+]([O-])CCSP(=O)(OC)OC (configuration not stated),cell viability (log2),[5],0.119
same,cell viability (log2),[6],0.0126
same,cell viability (log2),[7],0.119
same,cell viability (log2),[8],0.0247
NC(=O)c1cc([N+](=O)[O-])cc([N+](=O)[O-])c1,cell viability (log2),"0.025 µM, library screen: screen2, EWS-FLI1 expression: high (no doxycycline)",0.148
same,cell viability (log2),"0.025 µM, library screen: screen2, EWS-FLI1 expression: low (doxycycline-induced shRNA knockdown)",0.069
same,cell viability (log2),[5],0.071
same,cell viability (log2),[6],0.00829
same,cell viability (log2),[1],0.134
same,cell viability (log2),[2],0.0542
same,cell viability (log2),[7],0.16
same,cell viability (log2),[8],0.158
same,cell viability (log2),[3],0.195
same,cell viability (log2),[4],0.121
same,cell viability (log2),"25 µM, library screen: screen2, EWS-FLI1 expression: high (no doxycycline)",0.244
same,cell viability (log2),"25 µM, library screen: screen2, EWS-FLI1 expression: low (doxycycline-induced shRNA knockdown)",0.114
C=C[C@H]1CN2CC[C@H]1C[C@@H]2[C@@H](OC(=O)OCC)c1ccnc2ccc(OC)cc12,cell viability (log2),[5],0.12
same,cell viability (log2),[6],0.082
same,cell viability (log2),[7],0.173
same,cell viability (log2),[8],0.169
Brc1ccc(CN2CCNCC2)cc1,cell viability (log2),[5],0.0414
same,cell viability (log2),[6],0.121
same,cell viability (log2),[7],0.0626
same,cell viability (log2),[8],0.0805
C[C@@H](N)[C@@H](O)c1ccccc1,cell viability (log2),[5],0.199
same,cell viability (log2),[6],0.05
same,cell viability (log2),[7],0.0838
same,cell viability (log2),[8],0.0342
O=C(O)COc1ccc(Cl)cc1Cl,cell viability (log2),[5],0.0733
same,cell viability (log2),[6],0.0542
same,cell viability (log2),[7],0.0257
same,cell viability (log2),[8],0.121
Oc1ccc2c3c1O[C@H]1c4oc5ccccc5c4C[C@@]4(O)C(C2)N(CC2CC2)CCC314 (some centres not stated),cell viability (log2),[1],0.123
same,cell viability (log2),[2],0.122
same,cell viability (log2),[3],0.0412
same,cell viability (log2),[4],0.065
CC(C)(C)c1o[nH]c(=O)c1CC(N)C(=O)O (configuration not stated),cell viability (log2),[1],0.0947
same,cell viability (log2),[2],0.0371
same,cell viability (log2),[3],0.104
same,cell viability (log2),[4],0.0294
CC[C@@H](C)C(=O)O[C@H]1[C@H](O)[C@H]2[C@@H](CN3C[C@@H](C)CC[C@H]3[C@@]2(C)O)[C@@H]2C[C@]34O[C@]5(O)[C@@H](OC(=O)[C@@](C)(O)[C@@H](C)O)CC[C@@]3(C)[C@@H]5[C@@H](OC(C)=O)[C@@H](OC(C)=O)[C@H]4[C@@]21O,cell viability (log2),[5],0.0432
same,cell viability (log2),[6],0.0125
same,cell viability (log2),[7],0.068
same,cell viability (log2),[8],0.0811
CN1C2CC3CC1[C@H](O)C2O3 (some centres not stated),cell viability (log2),[5],0.0139
same,cell viability (log2),[6],-0.0209
same,cell viability (log2),[7],0.0278
same,cell viability (log2),[8],0.0758
NC(CF)(Cc1cnc[nH]1)C(=O)O (configuration not stated),cell viability (log2),[1],0.186
same,cell viability (log2),[2],0.069
same,cell viability (log2),[3],0.162
same,cell viability (log2),[4],0.1
CC(=O)O[C@@H]1C[C@H]2C(C)(C)C(=O)C=C[C@]2(C)[C@H]2CC[C@]3(C)C(=CC(=O)O[C@H]3c3ccoc3)[C@@]21C,cell viability (log2),[5],0.03
same,cell viability (log2),[6],0.143
same,cell viability (log2),[7],0.0618
same,cell viability (log2),[8],0.0922
C=C(C)C(=O)/C(=C\C(=O)O)OC,cell viability (log2),[5],0.0761
same,cell viability (log2),[6],0.0593
same,cell viability (log2),[7],0.138
same,cell viability (log2),[8],0.0173
COP(=O)(OC)OC(Br)C(Cl)(Cl)Br (configuration not stated),cell viability (log2),[5],0.05
same,cell viability (log2),[6],-0.000859
same,cell viability (log2),[7],0.0787
same,cell viability (log2),[8],0.115
COc1cc(OC)c(OC)cc1C=O,cell viability (log2),[5],0.0675
same,cell viability (log2),[6],0.0986
same,cell viability (log2),[7],0.037
same,cell viability (log2),[8],0.0609
CN[C@@H](C)[C@H](O)c1ccccc1,cell viability (log2),[5],0.0728
same,cell viability (log2),[6],0.0797
same,cell viability (log2),[1],0.178
same,cell viability (log2),[2],0.073
same,cell viability (log2),[7],0.233
same,cell viability (log2),[8],0.0725
same,cell viability (log2),[3],0.0371
same,cell viability (log2),[4],0.00703
O=C(O)c1cc[c]([Hg][Cl])cc1,cell viability (log2),[1],0.203
same,cell viability (log2),[2],0.0774
same,cell viability (log2),[3],-0.0791 (active)
same,cell viability (log2),[4],0.0559
COc1ccc(C(=O)O)cc1OC,cell viability (log2),[5],0.0171
same,cell viability (log2),[6],0.0588
same,cell viability (log2),[7],0.137
same,cell viability (log2),[8],-0.0498
NNCc1cccc(O)c1,cell viability (log2),[5],0.103
same,cell viability (log2),[6],0.0544
same,cell viability (log2),[1],0.129
same,cell viability (log2),[2],0.00623
same,cell viability (log2),[7],0.142
same,cell viability (log2),[8],0.142
same,cell viability (log2),[3],0.151
same,cell viability (log2),[4],0.0221
